Experimental data published in PubChem BioAssay (NCATS).
Records with an inconclusive call do not appear. Entries that show only a call come without a potency. Active and inactive are the calls of the source. Calls follow the shape of the dose curve; as a rule, active = well fitted curve in the direction sought with a large enough effect; inconclusive = small, poorly fitted or top-dose-only effect, or another doubt; inactive = no such curve, though single readings can be large; an effect the other way counts as inactive or inconclusive.

What was measured:
[1] = target: Aldehyde dehydrogenase, mitochondrial (Homo sapiens) (UniProt P05091); assay: qHTS for Inhibitors of the Aldehyde Dehydrogenase Family (ALDH2) Primary screen (AID 2061308); conditions: ALDH2 enzyme inhibition qHTS, 1536-well; series mostly up to 56 µM; also: nearly all actives have a fitted effect of over 55% in size
[2] = target: Retinaldehyde dehydrogenase 3 (Homo sapiens) (UniProt P47895); assay: qHTS for Inhibitors of the Aldehyde Dehydrogenase Family (ALDH1A3) Primary screen (AID 2061315); conditions: ALDH inhibition qHTS; series mostly up to 56 µM

Q: For `O=C(Nc1cc(C(F)(F)F)cc(C(F)(F)F)c1)Nc1nnc(-c2ccncc2)s1`, which Potency [1] is on record?
A: inactive

Q: What about the Potency [2] of the same molecule?
A: inactive

Q: Which results are given for `COc1ccc(NC(=O)c2cnn3c(C)cc(C)nc23)cc1OC`?
A: Potency [1]: inactive; Potency [2]: inactive

Q: With `O=C(Nc1nc(-c2ccccc2)cs1)c1ccncc1NS(=O)(=O)c1ccccc1` as the molecule, how does the Potency [1] read?
A: inactive

Q: And the Potency [2]?
A: inactive

Q: Which Potency [1] does the source give for `Cc1ccc(NC(=O)CN2C(=O)N/C(=C\c3cccn3-c3ccc([S+](N)(=O)[O-])cc3)C2=O)cc1` here?
A: inactive

Q: And the Potency [2]?
A: inactive

Q: For `Cc1ccc(S(=O)(=O)Nc2ccc(C(=O)Nc3ncc(-c4ccccc4)s3)cc2)cc1`, which Potency [1] is on record?
A: inactive

Q: And the Potency [2]?
A: inactive

Q: Which results are given for `CCOc1ccc(C(=O)Oc2ccc(-c3nc4ccccc4[nH]3)cc2)cc1`?
A: Potency [1]: inactive; Potency [2]: inactive

Q: Which results are given for `CN(C)c1cccc(-c2ccnc(N3CCC(C(N)=O)CC3)n2)c1`?
A: Potency [1]: inactive; Potency [2]: inactive

Q: How did the Potency [1] turn out when `Cc1csc(CNc2ncnc3ccc(-c4ccco4)cc23)c1` was run?
A: inactive

Q: What about the Potency [2] of the same molecule?
A: inactive

Q: How did the Potency [1] turn out when `CCC(C)(CCN1CCOCC1)N(Cc1cc2ccccc2n(C)c1=O)C(=O)C1CCCCC1` (stereo not drawn) was run?
A: inactive

Q: What about the Potency [2] of the same molecule?
A: inactive

Q: `Cc1cnc(-c2ccccc2OC(C)C)nc1NCc1ccc(-n2ccnn2)cc1` was tested. Which Potency [1] did it give?
A: inactive

Q: And the Potency [2]?
A: inactive

Q: For `COc1cc(O)c(C(CC(=O)N2CCC(c3ccccc3)CC2)c2ccc(C)cc2)c(OC)c1` (stereo not drawn), which Potency [1] is on record?
A: inactive

Q: What about the Potency [2] of the same molecule?
A: inactive

Q: For `CNC(=O)c1cnn2c(C)cc(C)nc12`, which Potency [1] is on record?
A: inactive

Q: And the Potency [2]?
A: inactive

Q: `Cc1ccc(NS(=O)(=O)c2cc3c(cc2NCCO)NC(=O)CC3)cc1C` was tested. Which Potency [1] did it give?
A: inactive

Q: What about the Potency [2] of the same molecule?
A: inactive

Q: Which results are given for `O=S(=O)(Nc1nccs1)c1ccc(NCc2cccc(Cl)c2O)cc1`?
A: Potency [1]: inactive; Potency [2]: inactive

Q: What does the source list for `Cc1ccc(S(=O)(=O)Nc2cnccc2C(=O)Nc2ccc3ccccc3c2)cc1`?
A: Potency [1]: inactive; Potency [2]: inactive

Q: Which Potency [1] does the source give for `Cc1ccc(OCCn2c(CCNC(=O)CCc3ccccc3Br)nc3ccccc32)cc1` here?
A: inactive

Q: And the Potency [2]?
A: inactive

Q: With `C=C1C(=O)OC2C1CCC1(C)C(O)CC=C(C)C21` (stereo not drawn) as the molecule, how does the Potency [1] read?
A: inactive

Q: What about the Potency [2] of the same molecule?
A: inactive

Q: Which Potency [1] does the source give for `O=C(Cc1ccc(Cl)c(Cl)c1)Nc1ccc([S+](=O)([O-])Nc2cccc([N+](=O)[O-])c2)cc1` here?
A: inactive

Q: And the Potency [2]?
A: inactive

Q: How did the Potency [1] turn out when `Cc1cc(C)nc(NC(=S)N2CCN(c3ccc(Cl)c(C(F)(F)F)c3)CC2)c1` was run?
A: inactive

Q: And the Potency [2]?
A: inactive

Q: Which results are given for `Cc1cc(C)nc(NC(=S)N2CCN(c3nsc4ccccc34)CC2)c1`?
A: Potency [1]: inactive; Potency [2]: inactive

Q: With `CC[C@H]1OC(=O)[C@H](C)[C@@H](O[C@H]2C[C@@](C)(OC)[C@@H](O)[C@H](C)O2)[C@H](C)[C@@H](O[C@@H]2O[C@H](C)C[C@H](N(C)C)[C@H]2O)[C@](C)(O)C[C@@H](C)/C(=N/OCOCCOC)[C@H](C)[C@@H](O)[C@]1(C)O` as the molecule, how does the Potency [1] read?
A: inactive

Q: What about the Potency [2] of the same molecule?
A: inactive

Q: What does the source list for `O=C(CSc1ncnc2sc3c(c12)CCCCC3)NCc1ccco1`?
A: Potency [1]: inactive; Potency [2]: inactive

Q: With `O=C1c2ccccc2C(=O)N1c1cc(=O)c2ccccc2[nH]1` as the molecule, how does the Potency [1] read?
A: inactive

Q: And the Potency [2]?
A: inactive

Q: For `CCN1CCN(c2cccc(Nc3nn4c(=O)c5ccccc5nc4s3)c2)CC1`, which Potency [1] is on record?
A: inactive

Q: And the Potency [2]?
A: inactive

Q: With `Cc1ccsc1CN(C)c1ncnc2ccc(-c3ccc([C@@H](C)O)o3)cc12` as the molecule, how does the Potency [1] read?
A: inactive

Q: What about the Potency [2] of the same molecule?
A: inactive

Q: Which Potency [1] does the source give for `Oc1ccc(CNCc2ccc3c(c2)OCO3)c2cccnc12` here?
A: inactive

Q: What about the Potency [2] of the same molecule?
A: inactive

Q: For `c1nc(N2CCOCC2)c2cc(-c3ccc4c(c3)OCO4)ccc2n1`, which Potency [1] is on record?
A: inactive

Q: And the Potency [2]?
A: inactive

Q: How did the Potency [1] turn out when `Cc1csc(CNc2ncnc3ccc(-c4ccc5c(ccn5C)c4)cc23)c1` was run?
A: inactive

Q: And the Potency [2]?
A: inactive

Q: Which results are given for `Fc1cccc(CSc2nc3ncc(Br)cc3[nH]2)c1`?
A: Potency [1]: inactive; Potency [2]: inactive

Q: Which results are given for `c1csc(CCNc2ncnc3ccc(-c4ccc5c(c4)OCO5)cc23)c1`?
A: Potency [1]: inactive; Potency [2]: inactive

Q: What does the source list for `OCc1ccc(-c2ccc3ncnc(NCc4ncc[nH]4)c3c2)o1`?
A: Potency [1]: inactive; Potency [2]: inactive

Q: `Cc1cnc(-c2ccccc2C(F)F)nc1NCC1CN(c2cnccn2)C1` was tested. Which Potency [1] did it give?
A: inactive

Q: And the Potency [2]?
A: inactive

Q: How did the Potency [1] turn out when `Cc1ccc(-c2ccc(=O)n(CC(=O)NCCCc3ccccn3)n2)cc1` was run?
A: inactive

Q: What about the Potency [2] of the same molecule?
A: inactive

Q: How did the Potency [1] turn out when `CCCC1CCC(C(=O)Nc2ccc(S(=O)(=O)Nc3nccs3)cc2)CC1` (stereo not drawn) was run?
A: inactive

Q: What about the Potency [2] of the same molecule?
A: inactive

Q: How did the Potency [1] turn out when `c1csc(CNc2ncnc3ccc(-c4ccoc4)cc23)c1` was run?
A: inactive

Q: What about the Potency [2] of the same molecule?
A: inactive

Q: Which Potency [1] does the source give for `N#Cc1nc(Nc2cc(F)cc(F)c2)c2ncn(CCCO)c2n1` here?
A: inactive

Q: What about the Potency [2] of the same molecule?
A: inactive

Q: For `O=C(O)c1ccc2c(c1)C(=O)N([C@]1(C(=O)O)CC1c1ccccc1)C2=O` (stereo partly drawn), which Potency [1] is on record?
A: inactive

Q: And the Potency [2]?
A: inactive

Q: For `COc1cc(F)c(S(=O)(=O)N2CCCN(S(=O)(=O)c3cccc(N)c3)CC2)c(F)c1`, which Potency [1] is on record?
A: inactive

Q: What about the Potency [2] of the same molecule?
A: inactive

Q: Which results are given for `CC(=O)NC(c1cc(Cl)c2cccnc2c1O)C1CC1` (stereo not drawn)?
A: Potency [1]: inactive; Potency [2]: inactive
